Test results from PubChem BioAssay (EPA / NIEHS).
Activity calls are given as the source filed them. Rule for the calls: active = hit-call score of the fitted dose curve at least 0.9, where 1 is the maximum; inactive = score below 0.9.

read-out: Collagen I, COL1A1 (gene 1277); assay: BSK_MyoF_CollagenI: BioMAP Diversity Plus: MyoF Assay for Collagen I Biomarker Activity (AID 2284238); conditions: primary human lung fibroblasts
In short: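 ELISA readout of Collagen I after 24 h chemical treatment of primary human lung fibroblast cultures; gain of signal scored relative to DMSO vehicle baseline.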

| SMILES | outcome | AC50 |
| --- | --- | --- |
| NC(=O)c1c(Cl)cccc1Cl | inactive | – |
| C=C(C)C(=O)OCCC(F)(F)C(F)(F)C(F)(F)C(F)(F)C(F)(F)C(F)(F)C(F)(F)C(F)(F)F | inactive | – |
| Nc1ccc(N)c([N+](=O)[O-])c1 | inactive | – |
| COc1ccccc1NC(=O)CC(C)=O | inactive | – |
| CC1=CC(C)C(C=O)C(C)C1 (centres undefined) (tested in a mixture with another compound) | inactive | – |
| c1ccc2c(c1)-c1ccc3ccc4cccc5cc-2c1c3c45 | inactive | – |
| CC(=O)OC(C)(C)C1CC=C(C)CC1 (centres undefined) | inactive | – |
| CC1(C)[C@H](C=C(Cl)Cl)[C@H]1C(=O)OCc1cccc(Oc2ccccc2)c1 | inactive | – |
| O=S(=O)(O)C(F)(F)C(F)(F)OC(F)(F)C(F)(F)F | inactive | – |
| CCCCCCCCCC(=O)OCC | inactive | – |
| CCOC(=O)CCCCCCCCC(=O)OCC | inactive | – |
| C=C(F)C(=O)OC(C(F)(F)F)C(F)(F)F | inactive | – |
| OCCN1CCOCC1 | inactive | – |
| C=CC(=O)OCC(CO)(COC(=O)C=C)COC(=O)C=C | – | 2.35 µM (active) |
